The supplement of paper PMC7411054
Structures can show the parent of a compound that is named as a salt.

Legend:
Details in all cases: treatment time: 24 h
[1] = tested on: HepG2-CANX-COX4; experiment: lowest phenotypically active concentration; higher = less potent
How it was run: (§1)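 Each of fifteen gene-edited A549, HepG2 and WPMY1 reporter lines, marked with BFP for segmentation and GFP and RFP/FusionRed, was treated in four wells at 0.3, 1, 3 or 9 µM for 24 h prior to live imaging. Normalisation of per-well live-cell features used solvent control wells. Deviation needed ≥3 of 4 wells beyond the 95th percentile of control Euclidean distances, and reproducibility needed a median replicate Pearson correlation above the 95th percentile of non-replicates. Both were required for phenotypic activity.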

[2] = tested on: HepG2-GM130-SQSTM1; experiment: as above
How it was run: as §1

[3] = tested on: WPMY1-ACTB-RAB5A; experiment: as above
How it was run: as §1

[4] = tested on: WPMY1-GM130-SQSTM1; experiment: as above
How it was run: as §1

[5] = tested on: A549-ACTB-RAB5A; experiment: phenotypically active (imaging signature differs from DMSO and reproducible) at any of 0.3-9 uM (binary (1 = active, 0 = inactive)); higher = active
How it was run: as §1

[6] = tested on: A549-CANX-COX4; experiment: as above
How it was run: as §1

[7] = tested on: A549-GM130-SQSTM1; experiment: as above
How it was run: as §1

[8] = tested on: A549-TP53BP1-CLTA; experiment: as above
How it was run: as §1

[9] = tested on: A549-TUBA1B-RELA; experiment: as above
How it was run: as §1

[10] = tested on: HepG2-ACTB-RAB5A; experiment: as above
How it was run: as §1

[11] = tested on: HepG2-CANX-COX4; experiment: as above
How it was run: as §1

[12] = tested on: HepG2-GM130-SQSTM1; experiment: as above
How it was run: as §1

[13] = tested on: HepG2-TP53BP1-CLTA; experiment: as above
How it was run: as §1

[14] = tested on: HepG2-TUBA1B-RELA; experiment: as above
How it was run: as §1

[15] = tested on: WPMY1-ACTB-RAB5A; experiment: as above
How it was run: as §1

[16] = tested on: WPMY1-CANX-COX4; experiment: as above
How it was run: as §1

[17] = tested on: WPMY1-GM130-SQSTM1; experiment: as above
How it was run: as §1

[18] = tested on: WPMY1-TP53BP1-CLTA; experiment: as above
How it was run: as §1

[19] = tested on: WPMY1-TUBA1B-RELA; experiment: as above
How it was run: as §1

[20] = tested on: HepG2-TUBA1B-RELA; experiment: lowest phenotypically active concentration; higher = less potent
How it was run: as §1

CCCc1cc2c(N3CCN(C4=NCC(C)(C)S4)CC3)ncnc2s1 [MI 2 dihydrochloride]
active: phenotypically active [7] 1 | phenotypically active [10] 1 | phenotypically active [11] 1 | phenotypically active [12] 1 | phenotypically active [13] 1 | phenotypically active [15] 1 | phenotypically active [17] 1
3 µM: lowest phenotypically active concentration [3]
inactive: phenotypically active [5] 0 | phenotypically active [6] 0 | phenotypically active [8] 0 | phenotypically active [9] 0 | phenotypically active [14] 0 | phenotypically active [16] 0 | phenotypically active [18] 0 | phenotypically active [19] 0
9 µM: lowest phenotypically active concentration [1] | lowest phenotypically active concentration [2] | lowest phenotypically active concentration [4]

CC1=C(/C=C/C(C)=C/C=C/C(C)=C/C(=O)O)C(C)(C)CCC1 [isotretinoin]
≤ 0.3 µM: lowest phenotypically active concentration [1]
inactive: phenotypically active [5] 0 | phenotypically active [6] 0 | phenotypically active [7] 0 | phenotypically active [8] 0 | phenotypically active [9] 0 | phenotypically active [10] 0 | phenotypically active [12] 0 | phenotypically active [13] 0 | phenotypically active [14] 0 | phenotypically active [15] 0 | phenotypically active [16] 0 | phenotypically active [17] 0 | phenotypically active [19] 0
active: phenotypically active [11] 1 | phenotypically active [18] 1

Cc1ccc(-n2sc3ccccc3c2=O)cc1
active: phenotypically active [11] 1 | phenotypically active [12] 1 | phenotypically active [15] 1 | phenotypically active [17] 1
inactive: phenotypically active [5] 0 | phenotypically active [6] 0 | phenotypically active [7] 0 | phenotypically active [8] 0 | phenotypically active [9] 0 | phenotypically active [10] 0 | phenotypically active [13] 0 | phenotypically active [14] 0 | phenotypically active [16] 0 | phenotypically active [18] 0 | phenotypically active [19] 0
9 µM: lowest phenotypically active concentration [1] | lowest phenotypically active concentration [2] | lowest phenotypically active concentration [3] | lowest phenotypically active concentration [4]

Cc1cc(C)c(C)c(S(=O)(=O)Nc2ccc(N3CC[C@H](C(=O)O)C3)c3ccccc23)c1C
active: phenotypically active [7] 1 | phenotypically active [12] 1 | phenotypically active [17] 1
9 µM: lowest phenotypically active concentration [2]
1 µM: lowest phenotypically active concentration [4]
inactive: phenotypically active [5] 0 | phenotypically active [6] 0 | phenotypically active [8] 0 | phenotypically active [9] 0 | phenotypically active [10] 0 | phenotypically active [11] 0 | phenotypically active [13] 0 | phenotypically active [14] 0 | phenotypically active [15] 0 | phenotypically active [16] 0 | phenotypically active [18] 0 | phenotypically active [19] 0

CC1(C)CCC(C)(C)c2cc(C(O)C(=O)Nc3ccc(C(=O)O)cc3F)ccc21 (stereo not given)
9 µM: lowest phenotypically active concentration [1]
inactive: phenotypically active [5] 0 | phenotypically active [6] 0 | phenotypically active [7] 0 | phenotypically active [8] 0 | phenotypically active [9] 0 | phenotypically active [10] 0 | phenotypically active [12] 0 | phenotypically active [13] 0 | phenotypically active [14] 0 | phenotypically active [15] 0 | phenotypically active [16] 0 | phenotypically active [17] 0 | phenotypically active [18] 0 | phenotypically active [19] 0
active: phenotypically active [11] 1

c1ccc(-c2n[nH]cc2-c2ccnc3ccccc23)nc1
inactive: phenotypically active [5] 0 | phenotypically active [6] 0 | phenotypically active [7] 0 | phenotypically active [8] 0 | phenotypically active [10] 0 | phenotypically active [14] 0 | phenotypically active [17] 0 | phenotypically active [18] 0 | phenotypically active [19] 0
9 µM: lowest phenotypically active concentration [1] | lowest phenotypically active concentration [2] | lowest phenotypically active concentration [3]
active: phenotypically active [9] 1 | phenotypically active [11] 1 | phenotypically active [12] 1 | phenotypically active [13] 1 | phenotypically active [15] 1 | phenotypically active [16] 1

COc1ccc(S(=O)(=O)ON=C2C=C(C)C(=O)C(C)=C2)cc1
active: phenotypically active [7] 1 | phenotypically active [9] 1 | phenotypically active [19] 1
inactive: phenotypically active [5] 0 | phenotypically active [6] 0 | phenotypically active [8] 0 | phenotypically active [10] 0 | phenotypically active [11] 0 | phenotypically active [12] 0 | phenotypically active [13] 0 | phenotypically active [14] 0 | phenotypically active [15] 0 | phenotypically active [16] 0 | phenotypically active [17] 0 | phenotypically active [18] 0

Nc1nnc2[nH]c3ccccc3nc1-2
active: phenotypically active [11] 1
inactive: phenotypically active [5] 0 | phenotypically active [6] 0 | phenotypically active [7] 0 | phenotypically active [8] 0 | phenotypically active [9] 0 | phenotypically active [10] 0 | phenotypically active [12] 0 | phenotypically active [13] 0 | phenotypically active [14] 0 | phenotypically active [15] 0 | phenotypically active [16] 0 | phenotypically active [17] 0 | phenotypically active [18] 0 | phenotypically active [19] 0
9 µM: lowest phenotypically active concentration [1]

Cc1cccc(CCN2CCC(C(=O)c3ccc(NS(C)(=O)=O)cc3)CC2)n1
inactive: phenotypically active [5] 0 | phenotypically active [6] 0 | phenotypically active [7] 0 | phenotypically active [8] 0 | phenotypically active [9] 0 | phenotypically active [10] 0 | phenotypically active [11] 0 | phenotypically active [12] 0 | phenotypically active [13] 0 | phenotypically active [14] 0 | phenotypically active [15] 0 | phenotypically active [16] 0 | phenotypically active [18] 0 | phenotypically active [19] 0
3 µM: lowest phenotypically active concentration [4]
active: phenotypically active [17] 1

NCCCCNS(=O)(=O)c1ccc2c(Cl)cccc2c1 [W-13 hydrochloride]
inactive: phenotypically active [5] 0 | phenotypically active [6] 0 | phenotypically active [7] 0 | phenotypically active [8] 0 | phenotypically active [9] 0 | phenotypically active [10] 0 | phenotypically active [11] 0 | phenotypically active [12] 0 | phenotypically active [13] 0 | phenotypically active [14] 0 | phenotypically active [18] 0
9 µM: lowest phenotypically active concentration [3] | lowest phenotypically active concentration [4]
active: phenotypically active [15] 1 | phenotypically active [16] 1 | phenotypically active [17] 1 | phenotypically active [19] 1

O=C(Nc1ccccc1)N1CCC(Cc2cnc3ccccc3c2)CC1
inactive: phenotypically active [5] 0 | phenotypically active [6] 0 | phenotypically active [7] 0 | phenotypically active [8] 0 | phenotypically active [9] 0 | phenotypically active [10] 0 | phenotypically active [11] 0 | phenotypically active [12] 0 | phenotypically active [15] 0 | phenotypically active [16] 0 | phenotypically active [17] 0 | phenotypically active [18] 0 | phenotypically active [19] 0
9 µM: lowest phenotypically active concentration [20]
active: phenotypically active [13] 1 | phenotypically active [14] 1
